Records with an inconclusive call do not appear. Activity calls are given as the source filed them. Unless noted, no cut-off is given here; in the data, nearly all actives have AC50 up to about 30 µM.
How the values were obtained:
[1] = growth inhibition of DIPG glioma cells, dose response, cell-based, SU-DIPG-XIII, MIPE4.0, CellTiter-Glo, qHTS (AID 1347061; cut-off not given, nearly all actives have AC50 up to about 37 µM;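 note: cells exposed to compound for 48 hours before readout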); conditions: SU-DIPG-XIII viability, CellTiter-Glo ATP luminescence
[2] = growth inhibition of DIPG glioma cells, dose response, cell-based, JHH-DIPG-1, MIPE4.0, CellTiter-Glo, qHTS (AID 1347062; cut-off not given, nearly all actives have AC50 up to about 27 µM;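 for AC50: cells exposed to compound for two days before readout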); conditions: JHH-DIPG-1 viability, CellTiter-Glo ATP luminescence
[3] = growth inhibition of DIPG glioma cells, dose response, cell-based, SU-DIPG-IV, MIPE4.0, CellTiter-Glo, qHTS (AID 1347063); conditions: SU-DIPG-IV viability, CellTiter-Glo ATP luminescence;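 note: compound exposure lasted 48 hours before the viability readout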
[4] = SU-DIPG-VI glioma cell viability, MIPE4.0 library, CellTiter-Glo luminescence, qHTS (AID 1347066); conditions: CellTiter-Glo ATP luminescence;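 note: cells exposed to compound for 48 hours before readout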
[5] = SU-DIPG-XXV glioma cell viability, MIPE5.0 library, qHTS (AID 1347068; cut-off not given, nearly all actives have IC50 up to about 30 µM;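 for IC50: cells exposed to compound for 48 hours before viability readout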)
[6] = sensitizers of A549 cells to miR-34 induction, primary screen, imaging, A549 dox-inducible miR-34, nuclei and caspase counts (AID 1347080;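 active = compounds whose cell count with miR-34 switched on is under 0.7 times the count with it off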); conditions: A549 miR-34 inducible, Hoechst nuclei count, 48 h
[7] = survival rescue of mitochondrial mutant cells in low glucose, primary screen, MELAS cybrids, Rieske KO mouse fibroblasts, CellTiter-Glo (AID 1508586;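 active = mean z-score across replicates of 1.96 or higher in either the MELAS or the Rieske mutant cell line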;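 note: z relative to plate mean and SD of compound and empty wells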)
[8] = modifiers of HSF1 nuclear foci, imaging, Selleck Cancer Library (AID 1347162; in the data active = plate-normalised HSF1 focus index below about 0.46); conditions: human cells, at 10 µM; SSMD: measured here: HSF1 foci SSMD mean; cell count: measured here: cell number; plate-normalised HSF1 focus index: stronger effect = lower value
[9] = JHH-DIPG-1 glioma cell viability, MIPE5.0 library, CellTiter-Glo luminescence, qHTS (AID 1347067; cut-off not given, nearly all actives have AC50 up to about 26 µM;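 note: cells exposed to compound for 48 hours before readout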); conditions: JHH-DIPG-1 glioma viability, CellTiter-Glo ATP luminescence
[10] = growth inhibition of DIPG glioma cells, dose response, cell-based, SU-DIPG-XIII, MIPE5.0, CellTiter-Glo, qHTS (AID 1347064; cut-off not given, nearly all actives have AC50 up to about 23 µM;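 note: cells exposed to compound for 48 hours before the viability read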); conditions: SU-DIPG-XIII viability, CellTiter-Glo ATP luminescence
[11] = viability loss in pontine glioma line – cell-based, SU-DIPG-XXV, MIPE5.0, CellTiter-Glo, qHTS, dose response (AID 1347065; cut-off not given, nearly all actives have AC50 up to about 26 µM;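 note: cells exposed to compound for 48 hours before ATP readout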); conditions: CellTiter-Glo ATP luminescence
[12] = stronger effect = lower value, cell number ratio, induced over uninduced
[13] = measured here: relative caspase fold change +Dox/-Dox
[14] = measured here: total cells with miR-34 induction, stronger effect = lower value
[15] = measured here: total cells without miR-34 induction
[16] = MELAS cybrid survival, CellTiter-Glo 48 h, stronger effect = higher value
[17] = Rieske KO mouse fibroblast survival, CellTiter-Glo 72 h

CC(NCc1ccc2c(c1)nc(NC(=O)c1ccc(-c3cn[nH]c3)s1)n2CC(C)(C)O)C(C)(C)C (stereo not given)
AC50 [1]: 3.32 µM (active)
AC50 [2]: 0.332 µM (active)
AC50 [3]: 833 nM (active)
AC50 [4]: 5.9 µM (active)

CCCCCCCCCCCCc1ccc(S(=O)(=O)Nc2nncs2)cc1
outcome [1]: inactive
outcome [2]: inactive
outcome [3]: inactive
outcome [4]: inactive
outcome [5]: inactive
fold change [6, 12]: 0.927 (inactive)
fold change [6, 13]: 1.16
cell count [6, 14]: 8010
cell count [6, 15]: 8650
z-score [7, 16]: 0.533 (inactive)
z-score [7, 17]: 0.0837

N#CC[C@H](C1CCCC1)n1cc(-c2ncnc3[nH]ccc23)cn1
outcome [1]: inactive
outcome [2]: inactive
outcome [3]: inactive
outcome [4]: inactive
outcome [5]: inactive
SSMD [8]: 3.63
cell count [8]: 7430
plate-normalised HSF1 focus index [8]: 1.23 (inactive)

Cc1ccn(-c2ccc(-c3ncco3)cc2)c(=O)c1-c1ccc2nc(N)ncc2c1
outcome [1]: inactive
outcome [2]: inactive
outcome [3]: inactive
outcome [4]: inactive
outcome [9]: inactive

Nc1ncnc2c1ncn2[C@@H]1O[C@@H](CO)[C@H](O)[C@@H]1O
outcome [1]: inactive
outcome [2]: inactive
outcome [3]: inactive
outcome [4]: inactive

O=C(Nc1cc2cc[nH]c2cn1)c1ccccc1
AC50 [1]: 14.8 µM (active)
AC50 [2]: 5.9 µM (active)
AC50 [3]: 3320 nM (active)
AC50 [4]: 14.8 µM (active)
fold change [6, 12]: 0.982 (inactive)
fold change [6, 13]: 0.194
cell count [6, 14]: 8430
cell count [6, 15]: 8590
z-score [7, 16]: -0.697 (inactive)
z-score [7, 17]: -2.76

O=C(Nc1ncc(SCCN2CCCC2)s1)[C@]1(c2ccc(S(=O)(=O)C3CC3)cc2)C[C@H]1C1CCCCC1
outcome [1]: inactive
AC50 [2]: 14.8 µM (active)
AC50 [10]: 16.6 µM (active)
AC50 [11]: 9.34 µM (active)
AC50 [4]: 20.9 µM (active)
AC50 [9]: 11.8 µM (active)
IC50 [5]: 20.9 µM (active)

CC(C)CN(C[C@@H](O)[C@H](Cc1ccccc1)NC(=O)O[C@H]1CO[C@H]2OCC[C@H]21)S(=O)(=O)c1ccc(N)cc1
AC50 [1]: 20.9 µM (active)
outcome [2]: inactive
outcome [3]: inactive
AC50 [4]: 23.5 µM (active)
z-score [7, 16]: 0.705 (inactive)
z-score [7, 17]: 0.765

From PubChem BioAssay
